From PubChem BioAssay
HT1080-NT tox = kills 2HG-producing HT-1080-NT fibrosarcoma cells; HT-1080-NT fibrosarcoma viability, CellTiter-Glo ATP luminescence, 48 h; Potency, µM (doses to about 46.1 µM), for inactives: at the highest dose activity, negative = less viability, hits mostly cytotoxic; hit rate 1.6% among 360,000; AID 686970;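 note: NT is the 2HG producing partner of a matched IDH1 knockdown line; potency is the fitted concentration of half-maximal effect; 0% = DMSO-treated cells and -100% = media-only wells without cells; nearly all actives have a fitted effect of over 55% in size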
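Luminescent CellTiter-Glo readout after 48 hours of compound exposure at 37 degrees C defined viability of HT-1080-NT cells. Activity was normalized to DMSO wells and cell-free media wells; concentration-response curves were fitted and assigned curve classes.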
HT1080 IDH1KD tx = HT-1080 IDH1 knockdown cell toxicity (counter line); HT-1080 IDH1 knockdown viability, ATP luminescence, 48 h; Potency, µM (series often up to 46.1 µM), for the others: at the highest dose activity, negative = toxicity, hits mostly cytotoxic; hit rate 2% among 360,000;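 note: potency is the fitted concentration of half-maximal effect; 0% = DMSO wells and -100% = cell-free medium wells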
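Assay cells: HT-1080 with IDH1 knockdown, 750 per well, RPMI/5% FBS. Exposure: 48 h at 37 °C following 2 h pre-incubation. Read: CellTiter-Glo luminescence; fitted concentration-response, curve class assigned.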
TDP1 cell noCPT = qHTS for Inhibitors of human tyrosyl-DNA phosphodiesterase 1 (TDP1): qHTS in cells in absence of CPT. DT40 Tdp1-/- hTDP1 cells, no CPT, ATP luminescence, 48 h. Potency, µM (top dose mostly 46.2 µM), inactives show top-dose activity change, negative = growth inhibition, actives largely listed as inhibitors. hit rate 15% among 420,000. AID 686978, 2013; note: potency is the fitted concentration of half-maximal effect; nearly all actives have a fitted effect of over 55% in size
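Seeded 400 DT40-hTDP1 cells/well (vehicle DMSO, no 20 nM CPT); pinned compounds; ≥48 hr at 37 °C; CellTiter-Glo luminescence as viability measure.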
IL1B secr inh = blocks inflammasome-driven IL-1 beta release | THP-1 LPS/ATP IL-1B secretion, AlphaLISA, 16 h; stronger effect = lower value | AID 743279 | activity change, % at 57.5 µM | hit rate 4.7% among 360,000; in the data active = activity change below about -50%; inconclusive = mostly about -30% to -49%
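THP-1 cells pretreated 1 hr with compounds (up to 57.5 uM final), then stimulated with LPS (250 ng/mL final) plus ATP (1.25 mM final); secreted IL-1B measured by AlphaLISA after 16 hr, decreased signal indicating inhibition.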
DT40 TDP1 CPT = growth inhibition of DT40 Tdp1-/-;hTDP1 cells with camptothecin (screen for TDP1 inhibitors). chicken DT40 Tdp1-/-;hTDP1 cells + 20 nM CPT, ATP luminescence, 48 h. Potency, µM (doses to about 46.2 µM), inactives show at the top dose activity change, negative = growth inhibition, usual class: inhibitors. hit rate 12% among 420,000. AID 686979; note: potency is the fitted concentration of half-maximal effect; nearly all actives have a fitted effect of over 55% in size
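Chicken DT40 Tdp1-/- cells complemented with human TDP1, 400 cells/well, exposed to compounds plus 20 nM camptothecin for at least 48 h at 37 C; viability read as ATP content by CellTiter-Glo luminescence.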
Numbers without * were called inactive; i = inactive; ? = inconclusive; . = no result given; [ ] = dose if it differs, or a comment. Sampled rows, rich in hits. Any-hit rate of the full collection: about 19%. Unless noted, calls come from the whole dose curve; as a rule, active = well fitted curve in the direction sought with a large enough effect; inconclusive = small, poorly fitted or top-dose-only effect, or another doubt; inactive = no such curve, though single readings can be large; an effect the other way counts as inactive or inconclusive. Unless noted, % is set by controls: 0 for no effect and ±100 for the full control effect.

SMILES	HT1080-NT tox	HT1080 IDH1KD tx	TDP1 cell noCPT	IL1B secr inh	DT40 TDP1 CPT
CCOC(=O)c1sc(N)c(C(=O)OC)c1C	26%	19%	-5%	1	-1%
COc1ccccc1Cc1c(-c2ccc(Cl)cc2)nc2ccc(Br)cn12	-11%	-11%	?	3	21µM*
Cc1cccc(S(=O)(=O)N(CC(=O)Nc2ccccc2C)Cc2ccco2)c1	4%	3%	-21%	-9	-25%
CCc1cc2c(NCc3ccccc3)nc(C)nc2s1	-19%	-29%	8.2µM*	-5	16µM*
COC(=O)c1ccc(Cn2c(=O)cc(C(F)(F)F)c3c(C)nn(C)c32)cc1	.	.	15µM*	.	?
Cc1cc(C)c2oc(C(=O)Nc3nc4ccc(Cl)cc4s3)cc(=O)c2c1	.	.	7%	.	9%
CCCn1nnc(NC(=O)c2ccccc2Cl)n1	-2%	-1%	-9%	0	0%
COc1cc2ncnc(NCc3ccc(F)cc3)c2cc1OC	-2%	-9%	?	0	-23%
O=Cc1ccc(OCc2ccc3ccccc3c2)cc1	-4%	1%	-25%	1	-28%
Cc1ccc(NC(=O)C(OC(=O)c2cnc(C)cn2)c2ccccc2)c([N+](=O)[O-])c1 (stereo unspecified)	-1%	-5%	?	i	-27%
Cc1ccc(-c2nc(C3CCCN(S(=O)(=O)c4ccc(C)cc4)C3)no2)cc1 (stereo unspecified)	4%	0%	?	0	16µM*
S=C1NCCc2ccc(Cl)cc2C1c1ccccc1 (stereo unspecified)	-11%	-24%	23µM*	6	?
CCOc1ccc(Cl)cc1/C=C1/C(=O)ON=C1C	25%	7%	?	-14	?
Cc1cc(=O)n(-c2ccccc2)n1C	0%	2%	-7%	-66*	-11%
C[C@@H]1CC(=O)[C@H]2CC(CO)=CCC[C@@H]2[C@@]1(C)CC/C(=C/CO)CO	1%	5%	-5%	-3	-5%
Cc1ccc(-n2c(C)cc(C=C3C(=O)N(C)C(=O)N(C)C3=O)c2C)cc1	15%	8%	-1%	-6	6%
CCOC(=O)C1=C(C)NC(=O)NC1c1ccc2c(c1)OCO2 (stereo unspecified)	2%	0%	-3%	-11	-1%
OC(COc1cccc2ccccc12)CN1CCN(c2ccc(Cl)cc2)CC1 (stereo unspecified)	-20%	-10%	23µM*	-14	?
COc1ccc(C(=S)N2CCOCC2)cc1OS(=O)(=O)c1ccccc1[N+](=O)[O-]	-1%	-3%	?	-10	-29%
CCOC(=O)CN[C@@H](C(=O)N1CC[C@H]1C(=O)NCc1ccc(/C(N)=N/O)cc1)C1CCCCC1	.	.	4%	.	-3%
COc1ccc(CCN2C(=O)c3ccccc3C2c2nnnn2-c2c(C)cccc2C)cc1OC (stereo unspecified)	22%	13%	12µM*	2	23µM*
Nc1c(NC/C=C\COc2cc(CN3CCCCC3)ccn2)c(=O)c1=O	.	.	-18%	.	-10%
COc1ccccc1-c1nnc2n1N=C(C(C)(C)C)CS2	3%	-2%	-18%	0	-27%
Cc1nn(C(=O)COc2ccccc2)c(C)c1Sc1ccccc1	.	.	-17%	.	-14%
O=C(c1ccccc1)c1nn(-c2ccccc2)c(=O)cc1C(F)(F)F	?	?	?	-88*	-6%
SMILES	HT1080-NT tox	HT1080 IDH1KD tx	TDP1 cell noCPT	IL1B secr inh	DT40 TDP1 CPT
COc1ccccc1Cc1c(-c2ccccc2)nc2ccc(Br)cn12	?	?	13µM*	25	15µM*
COc1ccc(Cn2ccc3nc(C)c(C(=O)N4CCN(c5ccccc5)CC4)cc3c2=O)cc1	.	.	-7%	.	3%
Cc1nc(Cn2c3ccc(NC(=S)NC4CCCCC4)cc3c(=O)n2C)cs1	0%	4%	?	7	?
OC(CNCc1ccco1)COc1ccccc1 (stereo unspecified)	-6%	-23%	-41%	7	1.2µM*
O=C(NCCCCc1ccccc1)c1cccc([N+](=O)[O-])c1	19%	0%	16µM*	-5	18µM*
Cc1ccc(S(=O)(=O)N(C)C)cc1NC(=O)COC(=O)c1c(-c2ccccc2)noc1C	4%	4%	?	-8	-23%
CCc1ccc(NC(=O)CC2C(=O)N(c3cccc(C)c3)C(=O)N2Cc2cccs2)cc1 (stereo unspecified)	.	.	21µM*	.	21µM*
Cc1cccn2c(=O)c(/C=C3\SC(=S)NC3=O)c(NCCCN3CCOCC3)nc12	0%	5%	23µM*	-83*	?
Cn1c(N/N=C2\CCCc3ccccc32)nc2c1c(=O)n(Cc1ccccc1)c(=O)n2C	4%	9%	?	23	23µM*
COc1ccc(CN2CCCC(C(=O)c3ccc(SC)cc3)C2)cc1Cn1cccn1 (stereo unspecified)	?	?	?	-96*	?
CCc1nnc(NC(=O)CCC(=O)N2CCN(Cc3ccc(C)cc3C)CC2)s1	-8%	-12%	18µM*	33	?
Cc1cc(S(=O)(=O)N2CCOCC2)ccc1OCC(=O)Nc1ccccc1F	-1%	1%	15%	18	2%
Cc1ccc(Sc2c(C)nn(C(=O)COc3ccccc3)c2C)cc1	.	.	-27%	.	-28%
COc1ccc(-c2ccc(CN3C(C)C(=O)N(Cc4cn(CCC5OCCO5)nn4)CCS3(=O)=O)cc2)cc1 (stereo unspecified)	-11%	5%	23µM*	-7	9.2µM*
Cc1nc2c(cnn2-c2ccccc2Cl)c(=O)n1-c1ccc(N2CCC(C)CC2)cc1	-10%	-27%	?	?	16µM*
CC1Cc2ccccc2N1C(=O)CSc1nnc(-c2ccc(S(=O)(=O)N3CCCC3)cc2)o1 (stereo unspecified)	2%	1%	16µM*	19	?
